The nature of assay [1]: AP1 Signaling Pathway (AID 357; active = well fitted curve in either direction with a large enough effect, not every such curve was filed as active;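 note: ME-180 reporter cells stimulated with EGF at its EC50 level; % is set by controls: 0 for no effect and ±100 for the full control effect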). The settings on record: ME-180 AP-1-bla reporter, EGF-induced, beta-lactamase ratio, 5 h; at 7.69 µM (top of the series) unless noted. An outline of the steps: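 Modulation of EGF-driven AP-1 transcription was assessed with a beta-lactamase reporter in ME-180 cells. Compound and EC50 EGF were co-incubated 5 hours at 37 °C before 2.5-hour CCF4 loading at room temperature and dual-emission reading.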

Assay [2] addresses Cytochrome P450 1A2 (Homo sapiens) (UniProt P05177). The assay is described as follows: p450-cyp1a2 (AID 410; calls by dose curve; note: potency is the fitted concentration of half-maximal effect;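 for activity change, negative = inhibition: -100% = full effect of reference inhibitor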). An outline of the steps:
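Inhibition was calculated relative to 57 uM furafylline (full inhibition). The reaction used human CYP1A2 at 20nM with Luciferin-ME at its Km, 100uM, driven by an NADPH-regenerating system for 60 min at room temperature.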

Assay [3] in a line: NFAT Signaling Pathway (AID 444; active = well fitted curve in either direction with a large enough effect, not every such curve was filed as active;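 note: carbachol stimulus at about its EC50 of 1 µM final; % is set by controls: 0 for no effect and ±100 for the full control effect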). The settings on record: Jurkat NFAT-bla M1, carbachol, beta-lactamase ratio, 5 h; at 7.69 µM (top of the series) unless noted. An outline of the steps: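 Read-out: CCF4 FRET ratio (460 nm/530 nm) after 1 h RT dye loading, used for %activity and AC50 from titration series. Cells: Jurkat NFAT-β-lactamase/M1 line, treated with compound plus 1 uM carbachol for 5 h, 37 °C.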

The nature of assay [4]: Stat Signaling Pathway (AID 446; active = well fitted curve in either direction with a large enough effect, not every such curve was filed as active;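 note: ME-180 cervical cancer cells given 40 pM IL-6 alongside compound; SIE-controlled beta-lactamase reporter measured as 460/530 nm FRET emission ratio; % is set by controls: 0 for no effect and ±100 for the full control effect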). The settings on record: ME-180 SIE beta-lactamase reporter, IL-6 stimulated, 5 h; at 7.69 µM (top of the series) unless noted. An outline of the steps: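 ME-180 cells carrying a SIE-driven beta-lactamase reporter are stimulated with 40 pM IL-6 for 5 h at 37C in the presence of compound. The 460/530 nm FRET substrate ratio is read after 2.5 h at RT. Data are normalised to 300 pM IL-6 and to 125 nM JAK inhibitor controls.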

The target of assay [5] is Glucocorticoid receptor (Homo sapiens) (UniProt P04150). Kind of assay: GR-GFP Redistribution (AID 450;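 active = compounds whose dose series gives a full or clear partial fitted curve of increased nuclear translocation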; note: potency is the fitted concentration of half-maximal effect). The settings on record: U2OS GR-GFP nuclear translocation, laser cytometry, 2 h.
Assay [6] shares this target. Kind of assay: GR-EFC Redistribution (AID 451; calls by dose curve; note: potency is the fitted concentration of half-maximal effect). The note with it: CHO-K1 GR-EFC translocation, beta-gal luminescence, 2 h. An outline of the steps:
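Translocation of GR-ED fusion to nuclear EA restores b-gal, read by luminescence after 1 h room-temperature detection. Engineered CHO-K1 biosensor cells, 1,000/well, exposed 2 h at 37 C to titrations up to 46 uM final.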

Assay [7] deals with Mitogen-activated protein kinase 10 (Mus musculus) (UniProt Q61831). The assay is described as follows: JNK3 AlphaScreen Assay (AID 530; active = well fitted curve in either direction with a large enough effect, not every such curve was filed as active;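 note: kinase came from lysate of stimulated human HepG2 cells; signal reports phosphorylation of biotinylated GST-cJun 1-79 at Ser73 with 10 µM ATP; % is set by controls: 0 for no effect and ±100 for the full control effect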). An outline of the steps: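 Room-temperature AlphaScreen kinase assay; pre-activated HepG2 lysate as JNK3 source, biotin-GST-cJun(1-79) substrate, 10 uM ATP, compound 15 min preincubation.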
Background: In Alpha technology, singlet oxygen from a donor bead excites a nearby acceptor bead.

Assay [8] has as its target Cytochrome P450 2C9 (Homo sapiens) (UniProt P11712). Kind of assay: qHTS Assay for Inhibitors and Substrates of Cytochrome P450 2C9 (AID 883). Note: % is set by controls: 0 for no effect and ±100 for the full control effect; nearly all actives have a fitted effect of over 60% in size. An outline of the steps:
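Luminescent read-out of deoxyluciferin hydroxylation, normalized to 57uM sulphaphenazole (AC100). Reaction: 10nM enzyme, 100uM Luciferin-H (equal to KM), 25mM KPO4, 10 min compound preincubation, then 60 min with NADPH regeneration, both at 37C.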
On the technique in general: In qHTS, concentration-response curves come from the screen itself.

The target in assay [9] is Cytochrome P450 2C19 (Homo sapiens) (UniProt P33261). The assay is described as follows: qHTS Assay for Inhibitors and Substrates of Cytochrome P450 2C19 (AID 899). Note: % is set by controls: 0 for no effect and ±100 for the full control effect; nearly all actives have a fitted effect of over 60% in size. An outline of the steps:
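Luminescence readout of luciferin formed from 10uM Luciferin-H EGE (KM level) by 5 nM CYP2C19 in 50mM KPO4. 60 min NADPH-driven reaction at 37C after 10 min compound preincubation; data scaled to 57uM ketoconazole inhibition.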

The nature of assay [10]: qHTS Assay for Lipid Storage Modulators (AID 1519; calls by dose curve). The settings on record: Drosophila S3 cells, BODIPY lipid droplet/cell ratio, laser cytometry, cells loaded with oleic acid; for activity change, negative = inhibition: at 57.5 µM (top of the series). An outline of the steps:
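Cells seeded at 5,000 per well were treated with compounds over a concentration series and loaded with oleic acid (400 uM, as added). Lipid droplet fluorescence (488 nm excitation, 500-530 nm channel) was read by laser-scanning cytometry and normalized to 20 uM Triacsin C.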

Assay [11] has as its target Dual specificity protein kinase CLK4 (Homo sapiens) (UniProt Q9HAZ1). The assay is described as follows: qHTS Assay for Inhibitors of CDC-like Kinase 4 (Kinase-Glo Assay) (AID 1770). Note: nearly all actives have a fitted effect of over 65% in size. Note: potency is the fitted concentration of half-maximal effect. An outline of the steps:
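Luminescent ATP-depletion read-out (Kinase-Glo) after 4.5 h room-temperature reaction of Clk4 (25 nM final) with RS peptide (100 uM) and ATP (1 uM), pH 7.5 Tris buffer with MgCl2 and DTT.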

Assay [12] shares this target. The assay is described as follows: qHTS Assay for Inhibitors of CDC-like Kinase 4 (ADP-Glo Assay) (AID 1771). Note: nearly all actives have a fitted effect of over 70% in size. Note: potency is the fitted concentration of half-maximal effect. An outline of the steps: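 Kinase reaction: Clk4 at 25 nM, RS repeat peptide substrate at 100 uM, ATP at 1 uM, 1 hr, room temperature. Product ADP detected as luciferase signal via ADP-Glo.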
Assay [13] has as its target Ubiquitin carboxyl-terminal hydrolase 1 (Homo sapiens) (UniProt O94782). The assay is described as follows: Inhibitors of USP1/UAF1: Pilot qHTS (AID 504865).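 Note: rhodamine fluorescence freed from ubiquitin-rhodamine substrate followed over time; top concentration of the series differs between compounds; % is set by controls: 0 for no effect and ±100 for the full control effect; nearly all actives have a fitted effect of over 35% in size.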 An outline of the steps:
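Deubiquitinase activity followed as kinetic rhodamine fluorescence release from 150 nM Ub-Rho. 1 nM USP1/UAF1 with compound, after 15 min room-temperature preincubation, in HEPES pH 7.8 buffer containing TCEP, EDTA, BSA and Tween-20.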

The nature of assay [14]: Primary qHTS for small molecule stabilizers of the endoplasmic reticulum resident proteome: Secreted ER Calcium Modulated Protein (SERCaMP) assay (AID 1508630). Note: % is set by controls: 0 for no effect and ±100 for the full control effect. An outline of the steps: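 GLuc-SERCaMP-expressing SH-SY5Y cells, pretreated 16 h with compound, are challenged with thapsigargin to empty ER calcium stores; after 4 h, coelenterazine is added directly to the medium and luminescence is imaged.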

In assay [15] the target is Lysosomal acid glucosylceramidase (Homo sapiens) (UniProt P04062). The assay is described as follows: Glucocerebrosidase-p2 (AID 348; in the data active = potency below about 10 µM; note: potency is the fitted concentration of half-maximal effect). The note with it: purified GBA, blue fluorogenic substrate, 40 min. An outline of the steps: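 Compounds titrated from 0.6 nM upwards against 0.2 nM enzyme in pH 5.9 citric acid/KH2PO4, taurocholate, tween-20; blue fluorogenic substrate 80 uM, 40 min room temperature, stopped and read Ex 365/Em 440 for AC50.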

Assay [16] has as its target 3',5'-cyclic-AMP phosphodiesterase 4B (Homo sapiens) (UniProt Q07343). The assay is described as follows: qHTS Assay for Inhibitors of PDE-IV (AID 607; active = well fitted activation curve with a large enough effect in the main read-out, with a control signal flat, not every such curve was filed as active; note: % of control where 0% means no effect). An outline of the steps:
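HEK293 ACTOne cells with CNG channel (1000/well), endogenous PDE4; membrane potential dye, compounds up to 22.9 uM final. Fluorescence Ex 535/Em 590; RO 20-1724 (100 uM final) as reference.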

For assay [17], the target named is Dual specificity protein kinase CLK4 (Homo sapiens) (UniProt Q9HAZ1). The assay is described as follows: qHTS Assay for Inhibitors of CDC-like Kinase 4 (ADP-FP Assay) (AID 1795).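 Note: recombinant human CLK4 phosphorylating RS repeat peptide at 1 µM ATP; % is set by controls: 0 for no effect and ±100 for the full control effect; nearly all actives have a fitted effect of over 60% in size.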 An outline of the steps:
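Kinase activity was measured as ADP production using Transcreener orange tracer (4 nM) and ADP antibody (1 ug/mL) fluorescence polarization, with ADP calculated from a calibration curve. The 1 h reaction contained 6.25 nM Clk4, 1 uM ATP and 100 uM RS peptide at pH 7.5 with Mg2+.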

For assay [18], the target named is Cytochrome P450 3A4 (Homo sapiens) (UniProt P08684). The assay is described as follows: qHTS Assay for Inhibitors and Substrates of Cytochrome P450 3A4 (AID 884). Note: % is set by controls: 0 for no effect and ±100 for the full control effect; nearly all actives have a fitted effect of over 50% in size. An outline of the steps: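 20 nM human CYP3A4 with 25 uM Luciferin-PPXE (at KM) in 200 mM KPO4, preincubated 10 min with compound; NADPH regeneration started a 60 min RT reaction. Luciferin detected by luminescence, normalized to 57 uM ketoconazole as full inhibition.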

For assay [19] the target is unchanged. Kind of assay: qHTS Assay for Activators of Cytochrome P450 3A4 (AID 885). Note: potency is the fitted concentration of half-maximal effect; nearly all actives have a fitted effect of over 65% in size. An outline of the steps:
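Human CYP3A4 (20 nM) with Luciferin-PPXE at 25 uM (its KM) in 200 mM KPO4; 10 min compound preincubation, then NADPH regeneration and 60 min reaction at RT. Luciferin read by luminescence; normalized to 57 uM ketoconazole full inhibition.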

The mark [20] stands for this setting: measured here: cell count channel max response.
[21] abbreviates: measured here: lipid channel max response.

Structures are written as SMILES. Inconclusive results are not listed. Active and inactive are the calls of the source. Unless noted, calls come from the whole dose curve; as a rule, active = well fitted curve in the direction sought with a large enough effect; inconclusive = small, poorly fitted or top-dose-only effect, or another doubt; inactive = no such curve, though single readings can be large; an effect the other way counts as inactive or inconclusive. A value given as a limit tells only on which side of the number the result lay.

Sequence of Cytochrome P450 1A2 (Homo sapiens) (P05177 whole entry, looked up): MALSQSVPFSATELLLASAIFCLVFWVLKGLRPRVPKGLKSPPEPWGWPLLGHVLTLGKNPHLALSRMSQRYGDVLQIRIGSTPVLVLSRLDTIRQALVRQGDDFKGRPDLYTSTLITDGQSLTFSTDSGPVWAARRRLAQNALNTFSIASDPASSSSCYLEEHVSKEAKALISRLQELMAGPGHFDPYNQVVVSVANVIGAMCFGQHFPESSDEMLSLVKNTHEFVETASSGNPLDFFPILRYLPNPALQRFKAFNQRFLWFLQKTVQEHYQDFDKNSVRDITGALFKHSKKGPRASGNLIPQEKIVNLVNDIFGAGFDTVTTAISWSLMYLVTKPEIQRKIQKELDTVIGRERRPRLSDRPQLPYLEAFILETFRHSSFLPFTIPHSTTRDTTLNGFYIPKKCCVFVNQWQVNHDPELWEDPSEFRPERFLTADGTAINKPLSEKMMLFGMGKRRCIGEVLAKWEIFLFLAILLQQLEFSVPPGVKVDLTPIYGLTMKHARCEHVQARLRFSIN
Sequence of Lysosomal acid glucosylceramidase (Homo sapiens) (P04062 whole entry, looked up): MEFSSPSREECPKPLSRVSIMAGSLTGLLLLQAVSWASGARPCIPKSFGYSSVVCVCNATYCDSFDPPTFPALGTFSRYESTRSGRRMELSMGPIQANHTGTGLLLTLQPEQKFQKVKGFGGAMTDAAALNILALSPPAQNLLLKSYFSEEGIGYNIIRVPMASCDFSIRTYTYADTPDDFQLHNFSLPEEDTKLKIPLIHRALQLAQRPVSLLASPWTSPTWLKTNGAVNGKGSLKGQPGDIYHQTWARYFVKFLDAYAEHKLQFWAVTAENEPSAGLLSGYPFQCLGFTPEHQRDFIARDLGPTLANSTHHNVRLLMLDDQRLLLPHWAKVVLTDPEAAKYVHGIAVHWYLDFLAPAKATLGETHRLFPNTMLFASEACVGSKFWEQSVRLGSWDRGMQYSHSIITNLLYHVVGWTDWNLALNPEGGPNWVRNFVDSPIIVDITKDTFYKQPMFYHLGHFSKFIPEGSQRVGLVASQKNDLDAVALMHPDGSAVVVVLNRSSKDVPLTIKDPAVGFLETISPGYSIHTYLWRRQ
Sequence of Dual specificity protein kinase CLK4 (Homo sapiens) (Q9HAZ1 whole entry, looked up): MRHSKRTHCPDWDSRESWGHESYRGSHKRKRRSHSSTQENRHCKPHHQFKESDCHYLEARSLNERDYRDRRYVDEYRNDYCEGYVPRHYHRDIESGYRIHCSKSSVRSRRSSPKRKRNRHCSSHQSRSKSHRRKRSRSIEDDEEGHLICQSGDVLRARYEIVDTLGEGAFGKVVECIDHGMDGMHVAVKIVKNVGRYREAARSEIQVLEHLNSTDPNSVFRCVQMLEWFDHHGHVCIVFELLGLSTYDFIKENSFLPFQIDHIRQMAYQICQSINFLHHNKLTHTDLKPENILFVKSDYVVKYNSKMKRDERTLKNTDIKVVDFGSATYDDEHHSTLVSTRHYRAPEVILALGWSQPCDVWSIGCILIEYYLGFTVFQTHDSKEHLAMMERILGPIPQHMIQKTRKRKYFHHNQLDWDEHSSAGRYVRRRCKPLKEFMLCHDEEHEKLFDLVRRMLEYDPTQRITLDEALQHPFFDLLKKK
Sequence of Glucocorticoid receptor (Homo sapiens) (P04150 whole entry, looked up): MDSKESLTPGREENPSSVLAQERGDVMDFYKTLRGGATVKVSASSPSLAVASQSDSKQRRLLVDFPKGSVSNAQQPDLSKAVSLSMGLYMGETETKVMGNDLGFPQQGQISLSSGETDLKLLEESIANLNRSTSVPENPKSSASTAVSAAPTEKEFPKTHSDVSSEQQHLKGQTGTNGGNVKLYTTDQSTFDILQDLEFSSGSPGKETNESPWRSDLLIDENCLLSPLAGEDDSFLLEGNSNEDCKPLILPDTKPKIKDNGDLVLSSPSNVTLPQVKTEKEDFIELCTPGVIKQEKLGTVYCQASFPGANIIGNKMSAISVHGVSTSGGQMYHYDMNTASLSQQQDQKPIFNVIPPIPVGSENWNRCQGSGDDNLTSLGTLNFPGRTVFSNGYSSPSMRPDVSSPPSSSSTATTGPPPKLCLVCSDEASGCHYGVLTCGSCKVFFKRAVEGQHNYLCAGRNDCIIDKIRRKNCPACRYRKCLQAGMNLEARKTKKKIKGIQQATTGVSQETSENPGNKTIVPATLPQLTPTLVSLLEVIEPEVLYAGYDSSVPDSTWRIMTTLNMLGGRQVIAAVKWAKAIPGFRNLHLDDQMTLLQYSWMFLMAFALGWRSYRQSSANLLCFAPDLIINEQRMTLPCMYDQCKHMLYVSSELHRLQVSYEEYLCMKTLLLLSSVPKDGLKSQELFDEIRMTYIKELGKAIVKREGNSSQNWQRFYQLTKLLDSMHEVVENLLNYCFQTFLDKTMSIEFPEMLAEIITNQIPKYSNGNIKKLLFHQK
Sequence of 3',5'-cyclic-AMP phosphodiesterase 4B (Homo sapiens) (Q07343 whole entry, looked up): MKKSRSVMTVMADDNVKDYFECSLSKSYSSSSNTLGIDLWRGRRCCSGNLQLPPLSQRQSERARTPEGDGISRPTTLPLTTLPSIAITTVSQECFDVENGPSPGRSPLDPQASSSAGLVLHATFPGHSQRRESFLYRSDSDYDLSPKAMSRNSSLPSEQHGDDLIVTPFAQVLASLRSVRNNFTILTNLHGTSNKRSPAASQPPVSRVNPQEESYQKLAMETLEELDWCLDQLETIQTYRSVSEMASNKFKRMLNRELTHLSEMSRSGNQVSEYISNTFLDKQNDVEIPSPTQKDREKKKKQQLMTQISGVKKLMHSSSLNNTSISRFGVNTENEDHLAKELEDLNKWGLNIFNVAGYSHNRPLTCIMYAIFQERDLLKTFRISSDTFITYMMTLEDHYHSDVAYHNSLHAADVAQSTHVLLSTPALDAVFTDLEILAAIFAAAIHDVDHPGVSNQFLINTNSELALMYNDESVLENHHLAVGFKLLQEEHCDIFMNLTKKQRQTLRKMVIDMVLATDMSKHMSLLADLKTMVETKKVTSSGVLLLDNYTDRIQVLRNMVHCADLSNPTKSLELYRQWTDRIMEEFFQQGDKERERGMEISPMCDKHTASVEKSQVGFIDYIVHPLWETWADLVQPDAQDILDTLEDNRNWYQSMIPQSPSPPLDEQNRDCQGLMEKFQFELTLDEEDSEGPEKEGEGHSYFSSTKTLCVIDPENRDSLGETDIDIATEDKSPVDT
Sequence of Ubiquitin carboxyl-terminal hydrolase 1 (Homo sapiens) (O94782 whole entry, looked up): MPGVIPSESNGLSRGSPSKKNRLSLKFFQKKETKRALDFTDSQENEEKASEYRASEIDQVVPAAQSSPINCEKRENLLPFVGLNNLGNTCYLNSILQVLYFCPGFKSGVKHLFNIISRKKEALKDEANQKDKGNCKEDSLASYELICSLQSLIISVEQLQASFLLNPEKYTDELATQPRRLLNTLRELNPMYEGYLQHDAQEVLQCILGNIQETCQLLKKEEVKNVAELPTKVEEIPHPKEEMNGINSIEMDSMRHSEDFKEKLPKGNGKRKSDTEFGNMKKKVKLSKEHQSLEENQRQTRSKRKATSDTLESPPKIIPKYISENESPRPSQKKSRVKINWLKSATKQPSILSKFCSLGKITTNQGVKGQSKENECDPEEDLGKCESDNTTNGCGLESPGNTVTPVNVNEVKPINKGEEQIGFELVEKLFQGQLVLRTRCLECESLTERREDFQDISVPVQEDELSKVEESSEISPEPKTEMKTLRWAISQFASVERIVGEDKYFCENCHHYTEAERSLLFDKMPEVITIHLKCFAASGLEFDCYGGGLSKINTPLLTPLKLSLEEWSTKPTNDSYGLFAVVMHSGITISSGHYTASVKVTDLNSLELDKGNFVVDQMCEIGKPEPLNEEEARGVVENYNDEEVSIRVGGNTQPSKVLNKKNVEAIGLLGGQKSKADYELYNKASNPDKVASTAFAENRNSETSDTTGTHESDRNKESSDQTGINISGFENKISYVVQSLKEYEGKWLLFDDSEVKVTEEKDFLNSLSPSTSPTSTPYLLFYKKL
Sequence of Cytochrome P450 2C19 (Homo sapiens) (P33261 whole entry, looked up): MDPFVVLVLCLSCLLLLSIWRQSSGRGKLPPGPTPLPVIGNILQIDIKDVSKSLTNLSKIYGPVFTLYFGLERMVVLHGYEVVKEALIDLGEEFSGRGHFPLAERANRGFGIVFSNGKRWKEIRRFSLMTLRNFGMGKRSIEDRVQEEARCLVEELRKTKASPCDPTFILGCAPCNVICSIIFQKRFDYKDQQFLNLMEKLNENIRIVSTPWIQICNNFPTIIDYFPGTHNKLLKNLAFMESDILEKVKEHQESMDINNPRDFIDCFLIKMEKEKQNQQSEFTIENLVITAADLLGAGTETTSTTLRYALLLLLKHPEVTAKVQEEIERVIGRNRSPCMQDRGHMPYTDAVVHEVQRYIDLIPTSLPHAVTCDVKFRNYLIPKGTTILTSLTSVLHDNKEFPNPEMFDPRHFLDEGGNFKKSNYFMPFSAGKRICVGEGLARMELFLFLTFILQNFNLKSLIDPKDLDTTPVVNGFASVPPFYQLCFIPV
Sequence of Cytochrome P450 3A4 (Homo sapiens) (P08684 whole entry, looked up): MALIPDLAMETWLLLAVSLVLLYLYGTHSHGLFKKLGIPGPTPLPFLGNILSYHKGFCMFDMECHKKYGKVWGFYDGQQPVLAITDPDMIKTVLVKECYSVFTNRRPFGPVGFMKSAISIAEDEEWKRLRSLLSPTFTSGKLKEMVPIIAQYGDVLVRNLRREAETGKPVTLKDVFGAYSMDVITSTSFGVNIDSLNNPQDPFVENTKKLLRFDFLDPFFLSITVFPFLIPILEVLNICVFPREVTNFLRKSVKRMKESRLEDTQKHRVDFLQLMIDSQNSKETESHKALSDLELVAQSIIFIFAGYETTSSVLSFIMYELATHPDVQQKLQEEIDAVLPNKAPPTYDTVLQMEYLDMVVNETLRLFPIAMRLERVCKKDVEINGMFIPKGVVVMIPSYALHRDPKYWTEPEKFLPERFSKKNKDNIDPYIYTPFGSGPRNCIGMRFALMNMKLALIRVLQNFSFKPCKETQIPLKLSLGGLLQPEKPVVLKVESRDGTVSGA

Regarding `COc1ccc(-n2c(=O)c(-c3cccs3)nc3cnc(N(C)C)nc32)cc1`, the activity change, negative = inhibition was -10.2% (inactive) in [1], -4.88% (inactive) in [3] and 7.83% (inactive) in assay [10]. Besides, the Potency entry in [2], in assay [8], in assay [9], in assay [11], in assay [12] and in [13] was “inactive” in each case. The Potency result in assay [14] was “inactive”. Moreover, the activity, negative = inhibition in [4] is -9.54% (inactive). Further, the Potency was > 9.22 µM (inactive) in assay [5] and > 46 µM (inactive) in [6]. For the same compound, the outcome in assay [7] was inactive. Moreover, the results for the max response in [10] (setting [20]) and in assay [10] (setting [21]) were 19% and 25.4%, respectively.

Take `Cc1cnc(CNc2cc(-c3cccc(NS(C)(=O)=O)c3)ncn2)cn1`: the Potency is > 11.4 µM (inactive) in assay [15]; > 46 µM (inactive) in [5]; > 46 µM (inactive) in assay [6]; 25.1 µM (active) in [11]; 15.8 µM (active) in [12]. Also, the activity change, negative = inhibition in assay [1] was 20.7% (inactive); in [3], -0.447% (inactive); in assay [10], 5.3% (inactive). Also, in assay [4], the activity, negative = inhibition was -0.385% (inactive). The compound was called inactive in assay [7]. Moreover, the Potency entry in [16], in [13] and in [14] was “inactive” throughout. Moreover, the max response in [10] (setting [20]) came to 37.3%; in assay [10] (setting [21]), 40.2%.

For the compound `Cc1nc2cnc(N(C)C)nc2n(CCC#N)c1=O`, the Potency in assay [15] was > 11.4 µM (inactive); in assay [2] it was 10 µM (active); in [5], > 9.22 µM (inactive); in assay [6], > 46 µM (inactive). The activity change, negative = inhibition in [1] was -8.9% (inactive); in assay [3] it was -13.7% (inactive); in assay [10], 2.74% (inactive). Besides, in assay [4], the activity, negative = inhibition was -1.16% (inactive). Further, the result in [7] was inactive. For the same compound, the Potency result in [16], in [11], in assay [17], in [13] and in assay [14] was “inactive” throughout. For the same compound, the max response in assay [10] (setting [20]) is 4.56%; in assay [10] (setting [21]) it was 5.95%.

`COc1cccc(-c2cncnc2NC2CCNCC2)c1`: the Potency is > 11.4 µM (inactive) in assay [15], > 46 µM (inactive) in assay [5] and > 46 µM (inactive) in [6]. For the same compound, the values for the activity change, negative = inhibition in assay [1], in assay [3] and in assay [10] were -6.98% (inactive), 9.29% (inactive) and 2.06% (inactive), respectively. For the same compound, the Potency result in assay [2], in [16], in assay [9], in assay [11], in assay [12] and in [14] was “inactive” throughout. Also, in [4], the activity, negative = inhibition is 13.9% (inactive). Further, the call in assay [7] was inactive. Also, the max response was 12.6% in assay [10] (setting [20]) and 15.6% in assay [10] (setting [21]).

For `Cc1cnc(CNc2ccnc(-c3ccccc3CN(C)C)n2)cn1`, the results for the Potency in assay [15], in assay [5] and in [6] were > 11.4 µM (inactive), > 46 µM (inactive) and > 46 µM (inactive), respectively. The activity change, negative = inhibition in assay [1] is 10.8% (inactive); in assay [3] it was -5.1% (inactive); in [10], 5.8% (inactive). Moreover, in [4], the activity, negative = inhibition was 12.3% (inactive). Besides, the call in assay [7] was inactive. For the same compound, the Potency entry in [16], in [11], in [12], in [13] and in [14] was “inactive” each time. In addition, the max response in assay [10] (setting [20]) amounted to 23.9%; in assay [10] (setting [21]) it was 27.5%.

In the case of `Cn1c(=O)c(-c2cccc(C#N)c2)nc2cnc(Oc3ccccc3)nc21`, the Potency in assay [15] is > 11.4 µM (inactive); in [2] it was 1.58 µM (active); in [5] it was > 9.22 µM (inactive); in assay [6] it was > 46 µM (inactive); in [19], 3.16 µM (active). Further, the values for the activity change, negative = inhibition in assay [1], in [3] and in assay [10] were -13.9% (inactive), -0.708% (inactive) and -3.03% (inactive), respectively. For the same compound, the activity, negative = inhibition in assay [4] is 1.85% (inactive). Moreover, the compound was called inactive in assay [7]. In addition, the Potency entry in assay [16], in [18], in assay [11], in [12], in assay [13] and in assay [14] was “inactive” throughout. For the same compound, the max response in [10] (setting [20]) is 16.1%; in assay [10] (setting [21]) it was 12.2%.

For the origin of these results see PubChem BioAssay (NCATS).
